Compound activity from PubChem BioAssay.
This is a sample that favours compounds with a hit; in the whole collection about 7.5% have one here.
ELG1 genotoxic = inducers of genotoxicity in HEK293T ELG1-luciferase cells; AID 504466; HEK293T ELG1-luciferase reporter, luminescence, 16 h; Potency, µM (titrated, usually from 46 µM), for the others: at the highest dose activity change, positive = activation, hits mostly activators; actives 1.3% (n = 330,000); note: % of control where 0% means no effect; nearly all actives have a fitted effect of over 60% in size
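16 hr compound incubation (37 °C, 5% CO2) of HEK293T cells carrying luciferase-tagged ELG1; luciferase then measured by ONE-Glo luminescence after 30 min at RT.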
NPC1 promoter act = activators of NPC1 promoter; Huh7 NPC1 promoter luciferase reporter, 24 h; Potency, µM (series often up to 9.22 µM), for inactives: at the highest dose activation, hits mostly activators; actives 2.4% (n = 320,000); AID 485313; note: % of control where 0% means no effect; nearly all actives have a fitted effect of over 60% in size
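Luciferase expression driven by the NPC1 promoter was measured in stably transfected Huh7 cells after a 24 h compound incubation, using a luciferase reagent and a luminescence read.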
SMN2 splice enh = enhancers of SMN2 splice variant expression; actives 2.8% (n = 210,000); Potency, µM (titrated, usually from 46.1 µM), for the others: at the highest dose activity change, positive = activation, hits mostly activators; HEK293 SMN2-luciferase splicing reporter, luminescence, 30-36 h; note: % of control where 0% means no effect; nearly all actives have a fitted effect of over 55% in size
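HEK293 cells carry an SMN2 minigene-luciferase reporter in which exon 7 inclusion puts luciferase in frame. Cells were seeded at 2000 cells/well, attached for 10-12 hours, then exposed to compounds for 30-36 hours at 37C before ONE-Glo luminescence.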
Rab9 promoter act = activators of Rab9 promoter; Huh7 Rab9 promoter-luciferase reporter, luminescence, 24 h; Potency, µM (doses to about 9.22 µM), for inactives: top-dose activation, negative = inhibition, actives largely listed as activators; actives 2.8% (n = 320,000); AID 485297; note: % of control where 0% means no effect; nearly all actives have a fitted effect of over 60% in size
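Rab9 promoter-driven luciferase in stably transfected Huh7 cells; 1500 cells/well rested 2 h, exposed to compound in DMSO for 24 h at 37 °C, 5% CO2. Luminescence read 10 min after adding luciferase reagent at ambient temperature.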
KinaseGlo FLuc = blocks Kinase-Glo luciferase, a counter-screen artifact; Kinase-Glo luciferase, ATP luminescence, 8 min; AID 1379; actives 0.28% (n = 200,000); Q27757; Potency, µM (titrated, usually from 38.3 µM), for the others: at the top dose activity change, negative = inhibition, most hits filed as inhibitors; note: % is set by controls: 0 for no effect and ±100 for the full control effect; nearly all actives have a fitted effect of over 60% in size
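Luminescence was the read-out, taken after 8-minute incubation at ambient temperature. Luciferase turned over luciferin with 10 uM ATP in imidazole pH 7.2 buffer containing KCl, MgCl2, Tween 20 and BSA.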
FLuc counter = inhibits or activates purified firefly luciferase, miR-21 counter-screen; Potency, µM (highest dose often 57.5 µM), for inactives: at the highest dose activity change, negative = inhibition, actives largely listed as inhibitors; purified FLuc, Km substrates, luminescence inhibition; actives 6.9% (n = 360,000); AID 588342;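 note: plate controls were vehicle for no effect and reference inhibitor for full effect; nearly all actives have a fitted effect of over 55% in size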
Target sequence (P08659 whole entry, looked up): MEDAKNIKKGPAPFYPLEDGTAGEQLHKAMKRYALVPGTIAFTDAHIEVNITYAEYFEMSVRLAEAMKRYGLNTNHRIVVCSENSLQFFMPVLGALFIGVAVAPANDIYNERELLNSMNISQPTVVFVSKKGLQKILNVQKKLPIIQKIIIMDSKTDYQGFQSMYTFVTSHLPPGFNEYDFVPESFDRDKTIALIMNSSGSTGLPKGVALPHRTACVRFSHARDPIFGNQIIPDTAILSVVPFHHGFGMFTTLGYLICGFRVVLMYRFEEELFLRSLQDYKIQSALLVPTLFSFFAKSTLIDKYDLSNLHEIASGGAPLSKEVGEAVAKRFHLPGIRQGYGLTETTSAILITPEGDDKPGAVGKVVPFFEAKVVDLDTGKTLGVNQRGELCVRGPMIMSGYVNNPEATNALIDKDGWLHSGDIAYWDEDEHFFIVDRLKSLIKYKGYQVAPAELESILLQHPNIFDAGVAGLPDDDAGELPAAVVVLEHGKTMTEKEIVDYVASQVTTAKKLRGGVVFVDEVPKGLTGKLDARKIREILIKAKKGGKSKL
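Purified P. pyralis luciferase (10nM final) with 10uM D-luciferin and 10uM ATP (Km levels) in 50mM Tris acetate pH 7.5, 10mM Mg acetate, 0.01% Tween-20, 0.05% BSA; qHTS 6-point titration, ~60 µM downward; luminescence read.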
* marks the source's active call; other numbers are inactive results; ! = a repeat was not active; [ ] = another dose, or the depositor's remark. Calls come from the whole dose curve; as a rule, active = well fitted curve in the direction sought with a large enough effect; inconclusive = small, poorly fitted or top-dose-only effect, or another doubt; inactive = no such curve, though single readings can be large; an effect the other way counts as inactive or inconclusive. Potency is the fitted concentration of half-maximal effect.

Screening O=C1N/C(=C/c2ccc(N3CCCC3)cc2)C(=O)N1c1ccccc1 returned ELG1 genotoxic 14.4%, NPC1 promoter act 23.3%, SMN2 splice enh 27.0%, Rab9 promoter act 24.6%, KinaseGlo FLuc -0.3% and FLuc counter inconclusive.
Screening O=C1NC(=S)S/C1=C/c1ccc(Oc2cnccn2)cc1 returned ELG1 genotoxic 2.4%, NPC1 promoter act 14.9%, SMN2 splice enh 1.4%, Rab9 promoter act inconclusive, KinaseGlo FLuc 0.5% and FLuc counter 21.3µM*.
Screening O=C(Nc1nc2c(F)cccc2s1)c1ccc([N+](=O)[O-])o1 returned ELG1 genotoxic 1.9%, NPC1 promoter act 3.98µM*, Rab9 promoter act inconclusive and FLuc counter inconclusive.
For c1ccn2c(c1)nc1c2nc2ccccn21 the results were ELG1 genotoxic inconclusive, NPC1 promoter act inconclusive, SMN2 splice enh 24.3%, Rab9 promoter act 20.8%, KinaseGlo FLuc 1.1% and FLuc counter 16.9µM*.
Cc1ccc(-n2nc3c(N4CCC(C(=O)NCc5cccc(F)c5)CC4)nnc(C)c3c2C)cc1 was read as ELG1 genotoxic 6.9%, NPC1 promoter act -3.2%, Rab9 promoter act -15.3% and FLuc counter 4.2%.
`CCN(c1ccc(Cl)cc1)S(=O)(=O)c1nnc(NC(=O)c2ccccc2C)s1` gave FLuc counter 3.5%.
For Cc1ccccc1-c1cc(=O)c2ccccc2o1 the results were ELG1 genotoxic 6.7%.
For O=C(O)c1ccc(C(=O)Nc2ccc(F)cc2)cc1 the results were ELG1 genotoxic -0.5%, NPC1 promoter act -2.4%, Rab9 promoter act -1.2% and FLuc counter -16.5%.
Screening Cc1ccc(C)c(S(=O)(=O)N2CCN(C(=O)[C@H](C)N3C(=O)C4CC=CCC4C3=O)CC2)c1 (some centres undefined) returned ELG1 genotoxic -0.4%, NPC1 promoter act -10.9%, Rab9 promoter act -3.6% and FLuc counter 6.5%.
Cc1cc(C(=O)COC(=O)c2ccc[nH]c2=O)c(C)n1C was read as ELG1 genotoxic inconclusive, NPC1 promoter act 21.6%, SMN2 splice enh -28.2%, Rab9 promoter act 29.8%, KinaseGlo FLuc -4.0% and FLuc counter 9.53µM*.
Screening COc1ccc2nc(NC(=O)c3ccccc3C(=O)O)sc2c1 returned ELG1 genotoxic 2.3%, NPC1 promoter act -2.2%, Rab9 promoter act -0.5%[1.84 µM] and FLuc counter 9.53µM*.
CC(Nc1oc(-c2ccc(COc3ccccc3)o2)nc1C#N)c1ccccc1 (centres undefined) was read as FLuc counter -0.1%.
`C=CCn1c(COc2ccccc2)nnc1SC(C)C(=O)N/N=C/c1cc(Cl)ccc1O` (centres undefined) gave ELG1 genotoxic 8.1%, NPC1 promoter act 1.3%, SMN2 splice enh -67.6%, Rab9 promoter act 2.7%, KinaseGlo FLuc 3.3% and FLuc counter -0.8%.
O=C(NCCO)Nc1ccc2nc(-c3ccco3)c(-c3ccco3)nc2c1 was read as ELG1 genotoxic 0.1%, NPC1 promoter act -5.0%, SMN2 splice enh 2.6%, Rab9 promoter act -11.4%, KinaseGlo FLuc -9.2% and FLuc counter 23.9µM*.
For Cc1ccc(Cl)cc1NC(=O)COCc1cc(-c2ccco2)on1 the results were FLuc counter -14.7%.
For Cc1cccc(C)c1OCC(=O)Nc1cccc(-c2nnc(-c3ccccc3)o2)c1 the results were ELG1 genotoxic -7.1%, NPC1 promoter act 2.6%, Rab9 promoter act 6.1% and FLuc counter inconclusive.
For CCOC(=O)c1sc2nc(N3CCOCC3)c3c(c2c1N)CC(C(C)C)OC3 (centres undefined) the results were ELG1 genotoxic 6.6%, NPC1 promoter act -7.3%, Rab9 promoter act 2.0%, KinaseGlo FLuc 2.7% and FLuc counter -2.1%.
Screening COc1ccc2c(c1)c1c(c(=O)n(-c3ccccc3C)c(=O)n1CC(=O)NCc1ccc(C)cc1)n2C returned FLuc counter -7.1%.
`COc1ccc2c(c1)CCc1c(C(=O)NCCN3CCOCC3)noc1-2` gave ELG1 genotoxic 2.1%, NPC1 promoter act -0.7%, SMN2 splice enh -6.1%, Rab9 promoter act -2.5%, KinaseGlo FLuc 1.2% and FLuc counter -16.1%.
`O=C(Nc1nnc(S(=O)(=O)N2CCOCC2)s1)c1cccc(F)c1` gave ELG1 genotoxic -1.7%, NPC1 promoter act inconclusive, Rab9 promoter act inconclusive and FLuc counter 15.1µM*!.
Screening Cn1cc(Cl)c(C(=O)N/N=C/c2ccc3c4c(cccc24)CC3)n1 returned ELG1 genotoxic inconclusive, NPC1 promoter act 2µM*, Rab9 promoter act 1.41µM* and FLuc counter 0.536µM*.
For CC(C)CCOc1ccc(C(=O)NCC(c2ccco2)N(C)C)cc1 (centres undefined) the results were ELG1 genotoxic 0.0%, NPC1 promoter act 8.4%, Rab9 promoter act 6.1% and FLuc counter -5.7%.
Screening COC(=O)c1sc2nc3c(cc2c1N)COC(C)(C)C3 returned ELG1 genotoxic 8.2µM*, NPC1 promoter act 2.82µM*, SMN2 splice enh 8.9%, Rab9 promoter act 3.55µM*, KinaseGlo FLuc -5.6% and FLuc counter 10.7µM*.
`COc1ccc(S(=O)(=O)N2CCC(C(=O)NC(C)c3ccccc3)CC2)cc1` (centres undefined) gave SMN2 splice enh -6.7% and FLuc counter -3.4%.
CC(Sc1nc(C(F)(F)F)nc2ccccc12)C(=O)NC1CCCC1 (centres undefined) was read as ELG1 genotoxic -1.6%, NPC1 promoter act -0.7%, Rab9 promoter act -1.2% and FLuc counter 4.5%.
Screening O=C(CSc1ccccc1)Nc1ccccc1C(=O)O returned SMN2 splice enh 0.9%, KinaseGlo FLuc 11.5% and FLuc counter 21.3µM*.
O=C(/C=C/c1ccc(Cl)cc1Cl)OCC(=O)N1CCCC1 was read as ELG1 genotoxic 3.9%, NPC1 promoter act -4.5%, Rab9 promoter act 11.8% and FLuc counter 15.1µM*.
`CC(C)C(=O)Nc1ccc(NC(=O)c2ccccn2)cn1` gave ELG1 genotoxic inconclusive, NPC1 promoter act 0.708µM*, Rab9 promoter act 0.562µM* and FLuc counter 6.75µM*.
Screening CC1(NC(=O)Cc2c(F)cccc2Cl)CCS(=O)(=O)C1 (centres undefined) returned ELG1 genotoxic 0.1%.
`Cc1ccc(C(=O)Nc2ccccc2Cl)cc1` gave ELG1 genotoxic inconclusive, NPC1 promoter act 3.16µM*, Rab9 promoter act 1.58µM* and FLuc counter 6.75µM*.
Screening Cn1c(Oc2ccccc2)nc2c1c(=O)n(Cc1ccc(Cl)cc1Cl)c(=O)n2C returned SMN2 splice enh -8.5% and FLuc counter 5.8%.
